The source of these data is PubChem BioAssay (Tox21).

Each structure is given as a SMILES string. Records with an inconclusive call do not appear. A call without a number means that no potency is given here. Calls of active or inactive are those of the source. Calls follow the shape of the full dose curve.

For this experiment, the target named is Vitamin D3 receptor (Homo sapiens) (UniProt P11473). The experiment can be described thus: qHTS assay to identify small molecule agonists of the vitamin D receptor (VDR) signaling pathway (AID 743222). The following applies: HEK293T VDR-UAS-bla, beta-lactamase FRET ratio, 16 h; series mostly up to 63.5 µM. From the text: National Center for Advancing Translational Sciences [NCATS]
Chain of Vitamin D3 receptor (Homo sapiens) (P11473 whole entry, looked up): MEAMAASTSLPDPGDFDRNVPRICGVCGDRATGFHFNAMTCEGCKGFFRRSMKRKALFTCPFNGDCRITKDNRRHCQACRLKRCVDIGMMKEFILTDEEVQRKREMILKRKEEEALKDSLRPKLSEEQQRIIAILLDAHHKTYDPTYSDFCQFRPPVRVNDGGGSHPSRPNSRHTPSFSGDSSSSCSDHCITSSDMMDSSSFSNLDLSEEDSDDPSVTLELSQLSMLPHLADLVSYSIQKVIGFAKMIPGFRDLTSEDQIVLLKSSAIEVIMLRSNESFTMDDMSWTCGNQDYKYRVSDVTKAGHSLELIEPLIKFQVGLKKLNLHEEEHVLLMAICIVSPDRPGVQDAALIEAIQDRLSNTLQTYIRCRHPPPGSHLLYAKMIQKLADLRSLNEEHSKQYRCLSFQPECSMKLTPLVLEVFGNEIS
NIH Chemical Genomics Center [NCGC]
U.S. Environmental Protection Agency [EPA]
National Institutes of Environmental Health Sciences [NIEHS]
National Toxicology Program [NTP]
U.S. Food and Drug Administration [FDA]
The vitamin D receptor (VDR), a member of nuclear hormone receptor superfamily, plays a critical role in calcium homeostasis and bone metabolism. It is also involved in cell differentiation and growth, and thrombogenicity.
Tox21 Assay Protocol Summary:
VDR-bla cells were dispensed at 2,000 cells/6 uL/well into black wall/clear-bottom 1536-well plates using a Multidrop Combi (Thermo Fisher Scientific, Waltham, MA) dispenser. After the assay plates were incubated at a 37C and 5% CO2 for 4 h, 23 nL of compounds dissolved in DMSO, positive controls or DMSO only was transferred to the assay plate by a Pintool station (Kalypsys, San Diego, CA). The plates were incubated at 37C and 5% CO2 for 16 h. After 1 uL of LiveBLAzerTM B/G FRET substrate was added using a Bioraptr Flying Reagent Dispenser (FRD) workstation (Beckman Coulter, Indianapolis, IN, USA), the plates were incubated at room temperature for 2 h, and fluorescence intensity was measured by an Envision plate reader (PerkinElmer, Shelton, CT).
(In general: qHTS replaces the single test concentration by a dilution series.)
Regarding `O=S(=O)(O)F`, the Potency entry was “inactive”. In the case of `CCCCN(CCCC)C(=S)S`, the Potency result is “inactive”.

On to `CC(O)C(=O)[O][Hg][c]1ccccc1` (stereo not given), for which the Potency result is “inactive”. On to `COC(=O)C(C)N(C(=O)c1ccco1)c1c(C)cccc1C` (stereo not given), for which the Potency result is “inactive”. On to `CSSC`, for which the Potency entry is “inactive”. As for `CC(C)N(C(=O)SC/C(Cl)=C/Cl)C(C)C`, the Potency entry was “inactive”. Regarding `Brc1ccc(Oc2ccc(Br)cc2Br)c(Br)c1`, the Potency result was “inactive”.

`CC(Cc1ccc(OCC(=O)O)cc1)NCC(O)c1csc(C(F)(F)F)n1` (stereo not given): the Potency entry is “inactive”. For the compound `O=C(NC(=O)c1ccccc1Cl)Nc1ccc(OC(F)(F)F)cc1`, the Potency result is “inactive”. In the case of `CCN(CC)C(=S)S`, the Potency entry was “inactive”. `CC(C)[C@@H](Nc1ccc(C(F)(F)F)cc1Cl)C(=O)OC(C#N)c1cccc(Oc2ccccc2)c1` (stereo not given in full): the Potency result was “inactive”. For the compound `Clc1c(Cl)c(Cl)c(Cl)c(Cl)c1Cl`, the activation is -0.148% [at 6.01 µM] (inactive). Turning to `N#CSCc1ccccc1`, the Potency entry is “inactive”. `CCC1COC(Cn2cncn2)(c2ccc(Cl)cc2Cl)O1` (stereo not given): the Potency result was “inactive”. Regarding `Clc1ccc(C(c2ccc(Cl)cc2)C(Cl)Cl)cc1`, the Potency entry was “inactive”. The same measure, in the same setting: the value for `BrCCCBr` was “inactive”. For the compound `N#Cc1c[nH]cc1-c1cccc2c1OC(F)(F)O2`, the Potency entry is “inactive”. Take `Cc1ccc(C)c2ccccc12`: the Potency entry is “inactive”. Take `CC1CCCC1`: the Potency result is “inactive”. For `Cc1c([N+](=O)[O-])c(C)c([N+](=O)[O-])c(C(C)(C)C)c1[N+](=O)[O-]`, the Potency entry is “inactive”.

With `O=C(Nc1ccc(F)cc1F)c1cccnc1Oc1cccc(C(F)(F)F)c1`, the Potency entry is “inactive”. On to `CN(C)c1ccc(N)cc1`, for which the Potency result was “inactive”.

Consider `C=CCBr`, for which the Potency result was “inactive”. The same measure, in the same setting: the value for `CO/N=C(\C(=O)OC)c1ccccc1CO/N=C(\C)c1cccc(C(F)(F)F)c1` was “inactive”; that for `CC(C)C(Nc1ccc(C(F)(F)F)cc1Cl)C(=O)OC(C#N)c1cccc(Oc2ccccc2)c1` (stereo not given) was “inactive”. `O=c1[nH]c2cc(Cl)ccc2n1C1CCNCC1`: the Potency result is “inactive”. Take `COC(=O)N(OC)c1ccccc1COc1ccn(-c2ccc(Cl)cc2)n1`: the Potency result is “inactive”. Regarding `COC(=O)c1ccccc1S(=O)(=O)NC(=O)Nc1nc(C)nc(OC)n1`, the Potency entry was “inactive”. `CCN(CC)Cc1nccn1-c1ccc([N+](=O)[O-])cc1C(=O)c1ccccc1Cl`: the Potency entry is “inactive”. For `O=[N+]([O-])c1cccc2cccc([N+](=O)[O-])c12`, the Potency entry was “inactive”.

Turning to `BrCC(Br)(Br)Br`, the Potency entry is “inactive”. On the same count and under the same terms, with `Cc1nn(-c2cc(NS(C)(=O)=O)c(Cl)cc2Cl)c(=O)n1C(F)F` the entry was “inactive”; with `Oc1cc(Cl)cc(Cl)c1`, “inactive”. Take `[F][Sn]([c]1ccccc1)([c]1ccccc1)[c]1ccccc1`: the Potency entry is “inactive”. Consider `[O]=[Cr](=[O])([OH])[O][Cr](=[O])(=[O])[OH]`, for which the Potency result is “inactive”. Turning to `CCCCN(CCCC)C(=S)[S-].CCCCN(CCCC)C(=S)[S-].[Ni+2]`, the Potency entry is “inactive”. On the same count and under the same terms, with `Brc1cccc(-c2ccccc2)c1` the entry was “inactive”. As for `CC[N+]1(CC)CCC(OC(=O)C(O)(c2ccccc2)c2ccccc2)C1` (stereo not given), the Potency entry was “inactive”. As to `FC(F)C(F)(F)OCC(Cn1cncn1)c1ccc(Cl)cc1Cl` (stereo not given), the Potency result is “inactive”.

For `O=C1C2(Cl)C3(Cl)C4(Cl)C(Cl)(Cl)C5(Cl)C3(Cl)C1(Cl)C5(Cl)C24Cl` (stereo not given), the Potency result is “inactive”.
